Laboratory results reported in PubChem BioAssay AID603 (National Center for Advancing Translational Sciences (NCATS), 2007).
In all, about 71,000 compounds went through this assay and about 180 (0.25%) were called active. The call rests on the fitted dose curve; in most records, active means well fitted curve in the direction sought with a large enough effect; inconclusive means small, poorly fitted or top-dose-only effect; inactive means flat fitted curve, though single readings scatter. This excerpt belongs to a sample that is enriched for actives.

These compounds were tested on DNA polymerase III holoenzyme (E. coli) (assay: qHTS Assay for Inhibitors of DNA Polymerase III Holoenzyme System). Conditions: reconstituted DNA polymerase III holoenzyme replication, biochemical; series mostly up to 57.1 µM; activity change, negative = inhibition: at the top concentration.
Protocol: NIH Molecular Libraries Screening Centers Network [MLSCN]
NIH Chemical Genomics Center [NCGC]
Assay Provider: Charles McHenry, University of Colorado
E. coli DNA polymerase III holoenzyme complex was assayed for DNA production by fluorescent detection of the double-stranded DNA product with PicoGreen dye. The holoenzyme complex was reconstituted from the following purified protein components: DNA Polymerase III, beta subunit processivity factor, SSB single-stranded DNA binding protein, and Primase. Single-stranded, circular M13Gori was used as a substrate with dNTPs and NTPs also supplied to the substrate reagent. Compounds from the NCGC collection were incubated with the holoenzyme mixture for 15 min at room temperature to allow binding to occur, and then the reaction was started by the addition of substrate. After 30 min incubation at room temperature, PicoGreen solution containing EDTA was added to stop the reaction and to visualize the double-stranded DNA produced. Reaction progress was measured in a ViewLux CCD imager in fluorescence intensity mode by using 480 nm excitation and 540 nm emission filter set.
NCGC Assay Protocol Summary:
Buffer. 50 mM Hepes-KOH, pH 7.5, 5 % Glycerol, 0.02% NP40, 30 mM potassium;
glutamate, 1.5 mM Magnesium Acetate, 16 uM TCEP.
Buffer in columns 3 and 4 as negative control (no enzyme).
Substrate solution: 5 uM each dATP, dGTP, dCTP and TTP, 50 uM each GTP, CTP, UTP and 200 uM ATP, 1.4 nM M13gori (final concentrations).
Enzyme: 154 nM SSB, 2 nM Primase, 1 nM Beta, 0.35 nM Pol III (final concentrations).
PicoGreen/EDTA: 10 mM Tris-HCl, 10 mM EDTA, 5 uM PicoGreen (final concentrations).
Control titration: ChemBridge 5805060 (from 10 mM, then 1:2, in duplicate) was pin-transferred to upper half of column 2.
Three uL of holoenzyme mixture were dispensed to 1536-well Greiner black solid bottom plates. Compounds and controls (23 nL) were transferred via Kalypsys PinTool. The plates were incubated for 15 min at room temperature, and then 1 uL of substrate solution was added to start the reaction. After room temperature incubation for 35 minutes, 1 uL of PicoGreen solution was added to each well and the plates were read 480 nm excitation and 540 nm emission using ViewLux (Perkin-Elmer) High-throughput CCD imager and fluorescence protocol settings.
Keywords: NIH Roadmap, MLSCN, MLI, MLSMR, qHTS, NCGC, DNA Polymerase III, DNAPol3, DNAPoly3, DNA replication targets
On the % scale 0 is the no-effect control and ±100 the full control effect.

Activity change, negative = inhibition, inactive:
CCN(CC)CCNC(=O)Cn1cnc2sc(C)c(S(=O)(=O)N3CCOCC3)c2c1=O 7.1%, Cc1cccc(C(=O)O)c1 7.4%, CCn1c(CSc2ncccn2)nnc1SCC(=O)N1c2ccccc2CC1C (configuration not stated) -3.1%, Nc1nonc1C(=O)NCCc1ccccc1 -6.7%, c1ccc2cc3[nH]c(CN4CCCCC4)nc3cc2c1 -7.3%, FC(F)(F)c1ccccc1-c1nc(-n2ccnc2)c2ccccc2n1 -4.4%, CCOc1ccc(CCNC(=O)C2CCN(c3ccc(N4CCOCC4)nn3)CC2)cc1OCC -4.2%, Cc1nc2cnc(N3CCN(C)CC3)nc2n(C[C@H]2CCCO2)c1=O -13.3%, O=C(CSc1nc(-c2ccco2)cc(C(F)(F)F)n1)N1CCc2ccccc2C1 4.6%, CCN(CC(=O)NCc1cccs1)c1nnnn1-c1ccccc1 -8.3%, COC(=O)[C@@]1(Cc2ccc(F)cc2)[C@H]2c3cc(C(=O)N(C)C)n(CCc4c[nH]c5ccc(OC)cc45)c3C[C@H]2CN1C(=O)c1ccccc1 -11%, O=C(Nc1ccccc1C(=O)N1CCOCC1)C1CCC(=O)N1C1CCCC1 (configuration not stated) -7.4%, CCN1C(=O)/C(=C2\SC(N3CCCCC3)=NC2=O)c2ccccc21 0.9%, CCCCCCc1ccc(O)cc1O 0.2%, COc1cc(=O)[nH]c(=O)n1C(=O)Cc1ccccc1 -6%, CCCn1c(-c2ccc(F)cc2)nc2c(NCC3CCCN3CC)nc(C)nc21 (configuration not stated) -1.2%, CC1=C2C(=O)OC(c3ccoc3)C2(C)CCC1 (configuration not stated) -5%, COc1ccc(CCNC(=O)CCn2c(=O)oc3ccccc32)cc1OC -6.6%, CN(C)CCCNC(=O)c1ccc2[nH]c3ccccc3c2c1 -5.1%, Cn1c(SCC(=O)Nc2cccc(NC(=O)c3cccs3)c2)nnc1-c1ccncc1 -8.6%, Cc1cn(C2C=CC(CO)O2)c(=O)[nH]c1=O (configuration not stated) 0%, CC(C)NC(=O)N1CCCC2(CCN(C(=O)c3cccn3C)CC2)C1 8.1%, CC(=O)NC(C)c1nc2ccccc2n1Cc1ccccc1F (configuration not stated) -0.1%, CN(C)C(=O)c1ccc(-c2cncnc2NC2CCNCC2)cc1 -0.4%, COc1ccc(OC)c(CN2C(=O)CCC2(C)C(=O)NC2CCCCCC2)c1 (configuration not stated) -4.8%, COc1cccc2cc(C(C)N(CCCN3CCOCC3)C(=O)Nc3ccc(Cl)cc3)oc12 (configuration not stated) -0.7%, N#C/C=C1\Sc2ccccc2C(=O)N1CC(=O)N1CCN(S(=O)(=O)c2ccccc2)CC1 8.5%, COc1ccc(N)c(OC)c1 2.6%, COc1ccccc1-c1c(C)nn2c(C)c(C(C)=O)cnc12 -6.3%, Cc1ccccc1C(=O)NCCN=C1NS(=O)(=O)c2ccccc21 2.9%, CCCOC(=O)Cc1c(O)c2ccccc2[nH]c1=O 2.4%, CCCCNC(=O)CSc1nnc(-c2ccco2)n1C 8.1%, c1ccc(Nc2n[nH]nc2-c2ccccc2)cc1 -5.3%, CC1CCCC(C)N1CCCNC(=O)c1cc2c(=O)n(C)c3ccccc3c2n1C (configuration not stated) -10.1%, COc1ccc(CC(=O)n2nc(-c3cccnc3)nc2N)cc1 -4.3%, Cc1c(-c2nn(C)c(=O)c3ccccc23)oc2ccc(F)cc2c1=O -0.7%, COc1ccc(NC(=O)N2CC3(CCN(C(C)=O)CC3)C2)cc1 -2.4%, Oc1ccccc1CNCc1ccccc1O -9.4% [at 11.4 µM], Cc1cc(Nc2ccc(Br)cc2F)n2ncnc2n1 -4.2%, CC(C)(C)[Si](OCC[C@@H]1C[C@@]1(C)[C@@H](NP(=O)(c1ccccc1)c1ccccc1)c1ccccc1)(c1ccccc1)c1ccccc1 2.2%, COc1ccccc1CNc1ncnc2ccc(-c3c(C)noc3C)cc12 -1.2%, Cc1c(NC(=O)C(C)OC(=O)c2cc3c4ccccc4n(C)c3s2)c(=O)n(-c2ccccc2)n1C (configuration not stated) -9%, COc1ccccc1CCn1c(=O)c(-c2cn(C)c3ccccc23)nc2cncnc21 -6.9%, Cc1cc(NC(=O)COc2ccc(Cl)cc2Cl)n(CCC#N)n1 -3.1%, CC(C)NC[C@H](O)c1ccc2ccccc2c1, Clc1ccc(C=Nc2ccc3c(c2)Cc2ccccc2-3)c(Cl)c1 -10.3% [at 11.4 µM], COCCn1c(=O)c(CCc2ccccc2)nc2cncnc21 -7.4%, Cc1cc(C)cc(NC(=O)C2CCN(c3nc(C)cc(C)n3)CC2)c1 -1.5%, O=c1cc(-c2ccc(O)c(O)c2)oc2cccc(O)c12 -19.4%, O=C(c1ccncc1)N1CCC2(CCN(Cc3cc(C(F)(F)F)cc(C(F)(F)F)c3)CC2)CC1 -6.3%, CC[C@]1([C@H]2O[C@@H]([C@@H]3O[C@](O)(CO)[C@@H](C)C[C@H]3C)C[C@H]2C)CC[C@@H]([C@]2(C)CC[C@@]3(C[C@@H](O)[C@@H](C)[C@@H]([C@H](C)[C@H](OC)[C@H](C)C(=O)O)O3)O2)O1 -3.8% [at 25.6 µM], Cn1c(C(=O)NCCc2ccsc2)cc2c(=O)n(C)c3ccccc3c21 -10%, CSc1ccc(S(=O)(=O)NCc2ccc(Cl)cc2)cc1 2.9%, O=C(Cn1nnc(-c2ccc3c(c2)OCO3)n1)NCc1ccco1 -4%, NS(=O)(=O)c1cc(C(=O)O)c(Cl)c([N+](=O)[O-])c1Cl -10.9% [at 11.4 µM], O=C(c1cc(C(F)(F)F)cc(C(F)(F)F)c1)N1CCC2(CC1)CN(c1ccncc1)C2 -0.9%, O=C(c1ccc(O)cc1)c1ccc(C(=O)O)c(C(=O)O)c1 -2.9%, C=CCOC(=O)c1ccccc1C(=O)OCC=C 8.7%, O=C(CN1CCOc2ccccc21)N1CCC(Cc2ccccc2)CC1 0.5%, COC(=O)c1ccccc1NC(=O)C1CCN(S(=O)(=O)c2cc(OC)ccc2OC)CC1 -4.8%, c1cncc(-c2nc(N3CCNCC3)c3ccccc3n2)c1 -8.1%, CC(C)NC(=O)CCCn1c(=S)[nH]c2cc3c(cc2c1=O)OCO3 -4.2%, Cc1cc(=O)oc(C)c1C(=O)NCc1ccc(F)cc1 -6.9%, CN(C)c1ncc2nc(-c3ccc(F)cc3)c(=O)n(Cc3ccc(F)cc3)c2n1 -10.5%, COc1cccc(NC(=O)Cn2cnc3sc(C)c(S(=O)(=O)N4CCN(C)CC4)c3c2=O)c1 -5.3%, CCC(C)(C)n1nnnc1C(c1cccs1)N1CCN(c2nc3ccccc3s2)CC1 (configuration not stated) -3.1%, O=C(OCC(COC(=O)c1ccccc1)(COC(=O)c1ccccc1)COC(=O)c1ccccc1)c1ccccc1 0.5%, Cc1ccc(S(=O)(=O)Nc2ccccc2CNc2c(C)n(C)n(-c3ccccc3)c2=O)cc1 -1.6%, N#Cc1ccccc1-c1ccc2ncnc(NCc3cccnc3)c2c1 -7.4%, COc1ccccc1N1CCN(C(=O)Cn2nnc(-c3cccs3)n2)CC1 -2.6%, COc1ccc(-n2ncc3c(N4CCCc5ccccc54)ncnc32)cc1 0.2%, Cc1cc(C)cc(N(CC(=O)Nc2c(C)n(C)n(-c3ccccc3)c2=O)S(C)(=O)=O)c1 2.7% [at 11.4 µM], CCNC(=S)NCC 9.5%, CCOC(=O)c1c(C2CC2)csc1NC(=O)CSCc1c(C)noc1C -5.2%, O=C(Oc1ccc2c(c1)CN(Cc1ccccc1)CO2)c1ccccc1 -3% [at 11.4 µM], O=C(c1cc(C(F)(F)F)cc(C(F)(F)F)c1)N1CCC[C@@]2(CCN(c3ccccn3)C2)C1 -5.9%, N#Cc1cccc(-c2ccc3ncnc(NCc4cccs4)c3c2)c1 -0.5%, CCC1Oc2ccc(Cl)cc2N(CC(=O)O)C1=O (configuration not stated) -1.1%, Cc1cc(C)nc(SCc2ccccc2C#N)n1 -13.8%, Cc1cccc(N2CCN(C(=O)c3cc4c(=O)[nH]c5ccccc5c4n3C)CC2)c1C -6.2%, CCCC[C@@H]1C[C@H]1C(NC(=O)c1ccco1)c1ccc(C(=O)OC)cc1 (some centres not stated) -5.4%, N#Cc1ccc(CN2CCCC3(CCN(C(=O)c4ccco4)CC3)C2)cc1 22.9%, c1ccc(Cc2nn3c(Cn4cnc5ccccc54)nnc3s2)cc1 -6.2%, COc1ccc(C)c(Cn2c(-c3nonc3N)nc3ccccc32)c1 3.6%, O=C(C1CCCO1)N1CCC(c2nc3ccccc3[nH]2)CC1 (configuration not stated) -5.1%, Cc1ccnc(N)c1 -0.2%, Cc1noc(C)c1-c1nccc(N2CCOCC2)n1 -4.8%, N#Cc1c(N)sc2c1CCN(C(=O)OCc1ccccc1)C2 -0.3%, CC(=O)OCC(COC(C)=O)OC(C)=O 6%, CCCC(=O)Nc1c(O)c2ccccc2[nH]c1=O 1.8%, COc1ccc(C(=O)N2CCC3(CC2)CCN(c2ccccn2)CC3)cc1 -5.7%, CCOc1cc(-c2nc3cc(C)ccn3c2NCC2CCCO2)ccc1O (configuration not stated) -6.1%, COc1ccccc1CNc1ncncc1-c1cccnc1 -5.7%, O=S(=O)(c1cccc(S(=O)(=O)N2CCC(n3nnc4ccccc43)CC2)c1)N1CCCCC1 -5.3%, Cc1[nH]c(N)nc(=S)c1CCCNc1ccccc1 -9.5% [at 11.4 µM], CC(=O)N1[C@H](C)C=C[C@]1(Cc1ccccc1)C(=O)NCc1ccccn1 10.3%, COc1ccc(OC)c(C(=O)c2ccc(C(=O)O)cc2)c1 1.1%, COc1cccc2sc(Nc3nc(C)c(C(C)=O)s3)nc12 -4.5%, COc1ccc(Cn2cccc(NC(=O)Nc3ccc(C#N)cc3)c2=O)cc1 -2.6%, O=C(Nc1ccon1)c1cccc(Cl)c1 -2.9%, CC1COC2C(O1)N(S(C)(=O)=O)CCN2S(C)(=O)=O (configuration not stated) -5.1%, CCCCSc1nc2c(c(=O)n1CC)SC(C)C2 (configuration not stated) -8.4%

Potency, active:
Oc1ccc(O)c2c(O)cccc12 15.8 µM, O=C1C(c2[nH]c3ccccc3c2O)=Nc2ccccc21 3.98 µM, CC[N+](C)(CC)CCC[n+]1c(-c2ccccc2)c2cc(N)ccc2c2ccc(N)cc21 2 µM, CCN1CCCC1CNC(=O)c1cc2c(=O)n(C)c3ccccc3c2n1C (configuration not stated) 25.1 µM, O=C(O)c1c(Br)c(Br)c(Br)c(Br)c1C1c2ccc(O)cc2Oc2cc(O)ccc21 0.0251 µM
